Measurements reported in the supplement of paper PMC12067926.

Assays:
Test in all cases: relative growth (AUC of 72 h growth curve relative to DMSO control, dAUC) (ratio); higher = more growth (less inhibition), active = hit call of the paper
Details in all cases: 20 µM;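 active = growth AUC significantly below the DMSO wells by Dunnett test; inactive = the rest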
[1] = system: Prolinoborus 1 (Prolinoborus fasciculus)
Method in brief: (§1)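 Isolates from Icelandic stream sediments and Silwood Park soil, along with whole sediment communities, were grown in Luria–Bertani medium to carrying capacity and diluted 1:100 into 96-well plates with each chemical at 20 µM (1% DMSO). A600 was measured hourly for 72 h, and values were averaged over three biological replicates. Relative growth (dAUC) is the spline-integrated growth-curve area over the mean of the DMSO controls.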

[2] = system: Pseudomonas 1 (Pseudomonas baetica)
Method in brief: as §1

[3] = system: Pseudomonas 2 (Pseudomonas vancouverensis)
Method in brief: as §1

[4] = system: Pseudomonas 3 (Pseudomonas mandelii)
Method in brief: as §1

[5] = system: Pseudomonas 4 (Pseudomonas peli)
Method in brief: as §1

[6] = system: Pseudomonas 5 (Pseudomonas baetica)
Method in brief: as §1

[7] = system: Pseudomonas 6 (Pseudomonas sp.)
Method in brief: as §1

[8] = system: Rhizobium 1 (Rhizobium herbae)
Method in brief: as §1

[9] = system: Serratia 1 (Serratia sp. 2015-2462-01)
Method in brief: as §1

[10] = system: Sphingomonas 2 (Sphingomonas sp.)
Method in brief: as §1

Measured: relative growth

CCOP(=S)(OCC)Oc1nc(Cl)c(Cl)cc1Cl
inactive: [1] 0.989 | [2] 1.04 | [3] 1.01 | [4] 1.05 | [5] 0.991 | [6] 1.06 | [7] 1.08 | [8] 0.929 | [9] 0.993 | [10] 1.07

CO/C=C(/C(=O)OC)c1ccccc1COc1cccc(C(F)(F)F)n1
inactive: [1] 0.929 | [2] 1.02 | [3] 0.958 | [4] 0.991 | [5] 0.97 | [6] 1.05 | [7] 1.11 | [8] 0.96 | [9] 0.966 | [10] 1

CC(C)N1C(=O)N(c2ccccc2)CS/C1=N\C(C)(C)C
inactive: [1] 0.883 | [2] 1.05 | [3] 0.977 | [4] 1.02 | [5] 0.937 | [6] 1.03 | [7] 1.07 | [8] 0.931 | [9] 0.962 | [10] 1.05

N#C/N=C1\SCCN1Cc1ccc(Cl)nc1
inactive: [1] 1.03 | [2] 1.05 | [3] 1.01 | [4] 1.02 | [5] 1.03 | [6] 1 | [7] 1 | [8] 1.02 | [9] 0.986 | [10] 0.998

CCOP(=S)(OCC)Oc1cc(C)nc(C(C)C)n1
inactive: [1] 0.91 | [2] 0.877 | [3] 1.01 | [4] 1.04 | [5] 0.919 | [6] 0.98 | [7] 1.12 | [8] 0.904 | [9] 0.958 | [10] 0.988
